Results filed as inconclusive are left out. The source made the active and inactive calls. Unless noted, calls follow the shape of the dose curve; as a rule, active = well fitted curve in the direction sought with a large enough effect in the repeat runs; inconclusive = weak or mixed curves; inactive = no such curve, though single readings can be large; an effect the other way counts as inactive or inconclusive.

The text below walks through data of PubChem BioAssay (Tox21).

A short description of assay [1]: qHTS assay to identify small molecule antagonists of the estrogen related receptor (ERR) signaling pathway - cell viability counter screen (AID 1224818).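 Also: series mostly up to about 46 µM; viability measured after 17.5 h of compound exposure.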 In a few lines: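 Multiplexed counter screen to separate cytotoxic compounds from true ERR modulators. ERR cells received DMSO-dissolved compounds after a 6 h pre-incubation, were exposed 17.5 h at 37 C, then assayed with CellTiter-Fluor fluorescence.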

A short description of assay [2]: qHTS assay to identify small molecule antagonists of the estrogen related receptor (ERR) signaling pathway (AID 1224819; also: nearly all actives have a fitted effect of over 50% in size; also: potency is read from the fitted curve at half-maximal effect). In a few lines: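 Seed ERR cells 2,000/well; rest 6 h at 37 C/5% CO2; pin compounds in DMSO; incubate 18 h at 37 C; add One-Glo; wait 30 min at room temperature; measure luminescence.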
A general note: Quantitative high-throughput screening tests each substance at several concentrations.

A short description of assay [3]: qHTS assay to identify small molecule agonists of the estrogen related receptor (ERR) signaling pathway (AID 1224820). The gist of the method: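 Cells: ERR line from NTP, 2,000/well. Pre-incubation 6 h, 37 C/5% CO2. Compound (DMSO) pin transfer, 18 h 37 C. One-Glo, 30 min RT, luminescence.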
Assay [4] deals with estrogen-related receptor alpha (ERRalpha) with PGC-1alpha coactivator, human. As to the kind of experiment: qHTS assay to identify small molecule antagonists of the estrogen related receptor signaling pathway with the pleiotropic PPARgamma coactivator (PGC) (AID 1224821; calls by dose curve; also: nearly all actives have a fitted effect of over 50% in size; also: potency is read from the fitted curve at half-maximal effect). In a few lines:
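Luminescent read-out (One-Glo, 30 min at room temperature) following 18 h treatment of PGC/ERR cells at 37 C with compounds delivered in DMSO. Cells had settled 6 h at 37 C/5% CO2 before dosing.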

Assay [5] can be described thus: qHTS assay to identify small molecule antagonists of the estrogen related receptor signaling pathway with the pleiotropic PPARgamma coactivator (PGC) cell viability counter screen (AID 1224822; also: series mostly up to about 46 µM). In a few lines:
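Cells: PGC/ERR, 2,000/well, 1536-well format. Pre-incubation 6 h, 37 C/5% CO2. Compound exposure 17.5 h, 37 C. Detection: CellTiter-Fluor, 30 min, fluorescence.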

A short description of assay [6]: qHTS assay to identify small molecule agonists of the estrogen related receptor signaling pathway with the pleiotropic PPARgamma coactivator (PGC) (AID 1224823). Also: potency is read from the fitted curve at half-maximal effect. The gist of the method: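 Steps: plate PGC/ERR cells at 2,000 cells/well; incubate 6 h, 37 C/5% CO2; pin-transfer compounds (DMSO); incubate 18 h, 37 C; add One-Glo; 30 min RT; read luminescence.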
Assay [7] can be described thus: qHTS assay to identify small molecule antagonists of the estrogen related receptor (ERR) signaling pathway from Tox21 library - cell viability counter screen (AID 1224834). Also: potency is read from the fitted curve at half-maximal effect; nearly all actives have a fitted effect of over 30% in size. The gist of the method:
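Fluorescence from CellTiter-Fluor gives the viability read-out, taken 30 min after reagent addition. Before that, ERR cells seeded 6 h earlier were incubated with compounds for 17.5 h at 37 C.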

The target of assay [8] is Luciferin 4-monooxygenase (Photinus pyralis) (UniProt P08659). As to the kind of experiment: qHTS assay to identify small molecule inhibitors of firefly luciferase (AID 1224835). Also: potency is read from the fitted curve at half-maximal effect; nearly all actives have a fitted effect of over 25% in size. In a few lines:
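Biochemical qHTS: compounds run as interplate titrations against purified firefly enzyme, with D-luciferin and ATP each at its KM concentration. Light output recorded by CCD imaging.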

For assay [9], the target named is Nuclear receptor subfamily 1 group I member 3 (Homo sapiens) (UniProt Q14994). Briefly: qHTS assay to identify small molecule agonists of the constitutive androstane receptor (CAR) signaling pathway (AID 1224839).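 Also: HepG2 cells stably carrying human CAR and a CYP2B6 luciferase reporter; series mostly up to about 92 µM; nearly all actives have a fitted effect of over 15% in size.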 In a few lines:
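Stable hCAR/CYP2B6-2.2kb HepG2 line in DMEM with 10% FBS; compounds (15 concentrations) and 0.75 uM PK11195 final, 24 h at 37 C/5% CO2, then ONE-Glo luminescence after 30 min.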

Assay [10] can be described thus: qHTS assay to identify small molecule antagonists of the estrogen related receptor signaling pathway with the pleiotropic PPARgamma coactivator (PGC) from Tox21 10K library (AID 1224841; call rule not given here; also: potency is read from the fitted curve at half-maximal effect; actives are mostly falling curves and most rising ones were filed inactive; nearly all actives have a fitted effect of over 50% in size). The gist of the method:
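PGC/ERR cell line, 2,000 cells/well; 6 h pre-incubation 37 C/5% CO2; compounds (DMSO) pinned in; 18 h, 37 C; One-Glo, 30 min RT; luminescence.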

Assay [11] in a line: qHTS assay to identify small molecule agonists of the hypoxia (HIF-1) signaling pathway (AID 1224846; active = well fitted activation curve with a large enough effect in the signal ratio in the repeat runs, not every such curve was filed as active; the % refers to the signal ratio). The gist of the method: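 Cell line: CellSensor HRE-bla ME-180; 2,000 cells/well; 0.5% dialyzed FBS; 5 h preincubation; DMSO compound pin transfer; 17 h, 37C, 5% CO2; CCF4-AM added; bla FRET signal scored for activation.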

Chain of Luciferin 4-monooxygenase (Photinus pyralis) (P08659 whole entry, looked up): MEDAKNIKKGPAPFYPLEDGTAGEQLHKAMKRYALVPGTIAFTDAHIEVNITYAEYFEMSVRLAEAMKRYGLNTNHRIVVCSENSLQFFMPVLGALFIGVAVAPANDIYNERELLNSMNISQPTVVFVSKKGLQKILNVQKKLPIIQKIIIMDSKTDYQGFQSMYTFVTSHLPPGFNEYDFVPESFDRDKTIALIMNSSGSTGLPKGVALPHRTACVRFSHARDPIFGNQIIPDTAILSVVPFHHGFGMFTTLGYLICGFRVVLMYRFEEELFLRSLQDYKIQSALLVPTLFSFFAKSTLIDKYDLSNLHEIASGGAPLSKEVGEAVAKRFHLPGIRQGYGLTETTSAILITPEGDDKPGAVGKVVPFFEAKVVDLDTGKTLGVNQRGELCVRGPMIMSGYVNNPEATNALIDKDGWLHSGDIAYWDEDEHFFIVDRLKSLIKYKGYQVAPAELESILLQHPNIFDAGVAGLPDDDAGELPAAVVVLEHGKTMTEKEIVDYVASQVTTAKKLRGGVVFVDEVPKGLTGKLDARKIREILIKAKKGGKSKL
Chain of Nuclear receptor subfamily 1 group I member 3 (Homo sapiens) (Q14994 whole entry, looked up): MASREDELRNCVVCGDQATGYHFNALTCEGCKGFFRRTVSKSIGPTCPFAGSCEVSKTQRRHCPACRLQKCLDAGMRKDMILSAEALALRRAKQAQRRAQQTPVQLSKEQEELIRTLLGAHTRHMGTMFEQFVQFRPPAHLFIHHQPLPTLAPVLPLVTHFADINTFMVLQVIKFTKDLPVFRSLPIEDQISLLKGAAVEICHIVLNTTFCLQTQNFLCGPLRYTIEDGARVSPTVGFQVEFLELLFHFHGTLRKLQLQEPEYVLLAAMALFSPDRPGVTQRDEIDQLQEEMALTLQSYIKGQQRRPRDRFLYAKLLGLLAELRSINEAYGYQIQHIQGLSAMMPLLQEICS

`OC[C@H]1O[C@H](n2cnc3c(N[C@H]4CCC[C@@H]4O)ncnc32)[C@H](O)[C@@H]1O`: the Potency result in assay [1], in assay [2], in [3], in assay [4] and in assay [5] was “inactive” in each case. In addition, the Potency in assay [6] is 9.08 µM (active).
Consider `[N-]=[N+]=Nc1ccc(C(=O)CSC[C@H](NC(=O)CC[C@H](N)C(=O)O)C(=O)NCC(=O)O)cc1`, for which the Potency result in [1], in assay [3], in [4], in assay [5] and in assay [6] was “inactive” each time. Besides, in assay [2], the Potency was 0.552 µM (active).
Regarding `O=[N+]([O-])c1cccc2cn[nH]c12`, the Potency entry in [1], in assay [2], in assay [3], in [4], in [5] and in [6] was “inactive” each time.
For the compound `O=c1ccn([C@@H]2O[C@H](COP(=O)(O)OP(=O)(O)O)[C@@H](O)[C@H]2O)c(=O)[nH]1`, the Potency entry in assay [1], in assay [2], in assay [3], in [4], in assay [5] and in assay [6] was “inactive” in each case.
Take `COc1ccc2c(c1)c(CC(=O)O)c(C)n2Cc1ccc(Cl)cc1`: the Potency entry in [1], in assay [2], in assay [3], in [4], in assay [5] and in assay [6] was “inactive” each time.
`CCOC(=O)C12CC1/C(=N/O)c1ccccc1O2` (centres undefined): the Potency result in assay [1], in assay [2], in assay [3], in assay [4], in [5] and in assay [6] was “inactive” in each case.
Consider `O=C(O)CCC/C=C\C[C@@H]1[C@@H](/C=C/[C@H](O)C2Cc3ccccc3C2)[C@@H](F)C[C@@H]1O`, for which the Potency result in assay [1], in [2], in [3], in [4], in assay [5] and in assay [6] was “inactive” each time.
Regarding `COc1ccccc1CN[C@@H]1CCCN[C@@H]1c1ccccc1`, the Potency result in [1], in assay [2], in assay [3], in assay [4], in assay [5] and in [6] was “inactive” each time.
As to `CC(=O)/C(C)=N/O`, the Potency result in assay [1], in assay [2], in assay [3], in assay [4], in assay [5] and in [6] was “inactive” each time.
Take `NCCS(=O)O`: the Potency result in [1], in assay [2], in [3], in assay [4], in assay [5] and in [6] was “inactive” in each case.
On to `COC(=O)C1=CO[C@@H](O)[C@@H]2C(CO)=CC[C@H]12`, for which the Potency entry in [1], in [2], in [3], in assay [4], in assay [5] and in [6] was “inactive” in each case.
`O=c1[nH]ccc2c(O)cccc12`: the Potency entry in assay [1], in [2], in assay [3], in assay [4], in assay [5] and in [6] was “inactive” throughout.
In the case of `CSc1nc(N)c2ncn([C@@H]3O[C@H](COP(=O)(O)OP(=O)(O)OP(=O)(O)O)C(O)[C@H]3O)c2n1` (some centres undefined), the Potency result in [1], in assay [2], in [3], in assay [4], in [5] and in assay [6] was “inactive” throughout.
For the compound `Clc1nccc2c1ccc1ccccc12`, the Potency result in [1], in [2], in [3], in assay [4], in assay [5] and in assay [6] was “inactive” each time.
As for `CCOC(=O)[C@H](CCc1ccccc1)N[C@@H](C)C(=O)N1[C@H](C(=O)O)C[C@H]2CCCC[C@@H]21`, the Potency result in [1], in assay [2], in [3], in [4], in assay [5] and in assay [6] was “inactive” in each case.
Consider `CO/N=C(\C(=O)N[C@@H]1C(=O)N2C(C(=O)O)=C(CSc3nc(=O)c(O)nn3C)CSC12)c1csc(N)n1` (some centres undefined), for which the Potency result in assay [1], in [2], in [3], in assay [4], in [5] and in assay [6] was “inactive” throughout.
Turning to `CCSC(=N)N`, the Potency result in assay [1], in assay [2], in assay [3], in assay [5] and in [6] was “inactive” each time.
On to `Cc1cc(N)c2ccccc2[n+]1CCCCCCCCCC[n+]1c(C)cc(N)c2ccccc21`, for which the Potency entry in [1], in assay [3], in [5] and in [6] was “inactive” throughout. Also, the Potency in assay [2] was 0.722 µM (active).
Turning to `Clc1ccc2c(N3CCN(CCCN4CCN(c5ccnc6cc(Cl)ccc56)CC4)CC3)ccnc2c1`, the Potency result in assay [1], in [2], in assay [3], in [5] and in assay [6] was “inactive” each time.
For `CCCCCC(O)CCCC(=O)O` (centres undefined), the Potency result in [1], in assay [2], in assay [3], in assay [5] and in assay [6] was “inactive” each time.
Turning to `N#CC(=C(\N)Sc1ccccc1N)/C(C#N)=C(/N)Sc1ccccc1N`, the Potency result in assay [1], in assay [3], in assay [5] and in assay [6] was “inactive” each time. Further, the Potency in assay [2] is 10.2 µM (active).
Take `O=C(O)C1CCNCC1`: the Potency result in assay [1], in [2], in assay [3], in assay [5] and in assay [6] was “inactive” throughout.
Take `CN(C)c1nc(N)c(C(=O)N=C(N)N)nc1Cl`: the Potency entry in assay [1], in [2], in [3], in assay [5] and in [6] was “inactive” throughout.
For the compound `CCCC(=O)c1cc(O)c(O)cc1O`, the Potency result in [1], in [2], in assay [3], in assay [4], in [9] and in assay [11] was “inactive” each time. Further, the Potency in assay [7] was 43.3 µM (active); in assay [8] it was 31.7 µM (active); in [10], 61.1 µM (active).
With `COc1cc(/C=C(\C#N)C(=O)Nc2nnc(C(F)(F)F)s2)ccc1OCc1ccc(C(F)(F)F)cc1C(F)(F)F`, the Potency entry in assay [1], in [3] and in assay [6] was “inactive” throughout. Besides, the Potency in assay [2] was 6.43 µM (active); in assay [4], 3.48 µM (active).
Take `CCC(=O)N1CCN(C(=O)c2ccccc2)CC1`: the Potency result in assay [1], in assay [2], in assay [3] and in assay [5] was “inactive” each time.
As for `N[C@H]1CONC1=O`, the Potency entry in [1], in assay [2], in assay [3], in assay [5] and in assay [6] was “inactive” throughout.
`CO[C@H]1O[C@@H]2O[C@]3(C)CC[C@@H]4[C@@H](C)CC[C@H]([C@H]1C)[C@]24OO3`: the Potency result in assay [1], in assay [3], in assay [5] and in assay [6] was “inactive” each time. For the same compound, in [2], the Potency is 0.531 µM (active).
